Assay outcomes deposited in PubChem by Broad Institute.
MITF TRPM1 HTS – activators of MITF-driven TRPM1 promoter reporter, primary screen, cell-based, SK-MEL-5, luciferase, single point; SK-MEL-5 TRPM1-promoter luciferase, 24 h; % of positive control, neutral wells = 0; activation, % at 12.5 µM; actives 0.75% (n = 300,000);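 active = mean activation of at least 80% with every replicate also reaching 80%; inconclusive = mean reaches 80% but some replicate falls short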;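 note: 0% = neutral control wells and 100% = parthenolide positive control wells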
N-glyco inh – increase of ERlucT glycosylation luciferase signal, primary screen, N-linked glycosylation inhibitor project, D54 ERlucT cells, luminescence, set 2. D54 ERlucT glycosylation luciferase reporter, 24 h; percent of 100 nM tunicamycin response. reporter increase, % at 12.5 µM. actives 0.23% (n = 360,000). AID 588692, 2011;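 active = mean luciferase reporter signal, scaled so untreated is 0 and the glycosylation-blocking control 100, at or above a set limit in every replicate; inconclusive = mean reaches the limit but not every replicate does; inactive = mean below the limit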;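 note: luciferase carries N-glycosylation sites so blocking glycosylation raises the light; 0% = median of neutral control wells and 100% = median of 100 nM tunicamycin wells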
Vif inh – HIV Vif self-association inhibitors, primary screen, imaging, HEK293T, single point; HEK293T cells, Vif self-association by quenched fluorescence, 24 h; actives 0.35% (n = 340,000); inhibition, % at 7.49 µM; in the data active = inhibition above about 50%, passing the limit was not always enough; inconclusive = no clear call, values can overlap the other calls; inactive = below about 31%
PfHsp90 yeast 2 – growth inhibition of PfHsp90-expressing yeast, primary screen, antimalarial PfHsp90 inhibitor project, S. cerevisiae, BacTiter-Glo luminescence, single point, set 2 | BacTiter-Glo ATP, 48 h; yeast lacking PDR1 and PDR3 efflux regulators | inhibition, % at 9.4 µM | actives 0.32% (n = 310,000) | AID 504621, 2011;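 active = every replicate shows inhibition above about 80%, whatever the replicate mean, limit read from the data; inconclusive = mean inhibition reaches the set limit but some replicate falls short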;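 note: 0% = DMSO neutral controls and 100% = 20 µM radicicol positive controls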
esBAF inh – Bmi1 luciferase reporter increase in mESCs, primary screen, esBAF inhibitor project, mouse ES cells, Bmi1 luciferase knock-in, single point. actives 2% (n = 350,000). 24 h; 100% = twice the neutral-well signal. reporter increase, % at 12.5 µM; in the data active = activation above about 40%; inconclusive = no clear call, values can overlap the other calls;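 note: 0% = median of the plate's neutral control wells and 100% = double that signal; a rise in the Bmi1 reporter signal indicates esBAF inhibition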
Wnt act – Wnt/beta-catenin pathway activators, primary screen, cell-based, plate reader, single point | Wnt/beta-catenin reporter cell assay, activator | activation, % at 9.35 µM | actives 1.2% (n = 300,000) | AID 743398, 2014; in the data active = activation above about 30%, passing the limit was not always enough; inconclusive = no clear call, values can overlap the other calls;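 note: 0% = neutral control wells and 100% = positive control wells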
Numbers without * were called inactive; i = inactive; ? = inconclusive; nt = not tested or not shown. Hits are enriched below; roughly 3% of the tested compounds scored in any of these assays.

SMILES	MITF TRPM1 HTS	N-glyco inh	Vif inh	PfHsp90 yeast 2	esBAF inh	Wnt act
Cc1ccnc(NC(=O)c2ccc([N+](=O)[O-])s2)c1	-27	-4	-12	0	29	42*
CCOC(=O)C1=C(N)c2ccccc2CC1C1CCCC1 (stereo not given)	-7	-3	7	7	nt	1
COc1ccc2c(c1)Cc1sc(NC(C)=O)nc1-2	75	-3	3	nt	41*	nt
O=C(COC(=O)c1ccc(S(=O)(=O)N2CCOCC2)cc1)NC1CCCCCCC1	-1	1	nt	5	5	89*
CCOc1ccc(S(=O)(=O)NCc2ccccn2)cc1NC(=O)c1ccccc1	-34	13	54*	-18	nt	-4
CC(C)(C)c1ccc(N2C(=O)Cc3c2nc(N)c(C#N)c3N)cc1	nt	-5	-17	nt	51*	nt
CN(C)Cc1c(O)ccc2c(=O)c(-c3ccc(Cl)cc3)coc12	22	2	-2	11	64*	-2
Clc1ccc(-c2noc(CN3CCCC3)n2)cc1	nt	1	4	0	44*	0
CCCn1nc(C(=O)Nc2cc(S(=O)(=O)Nc3ccc(OC)cc3)ccc2O)c2ccccc2c1=O	13	1	-1	nt	0	-1
Cc1ccnc(NC(=O)CNC(=O)c2ccc(C)s2)c1	21	-4	10	-3	?	-1
COc1cccc2cc(-c3ccccc3)oc12	nt	0	14	nt	34	23
COc1cccc(/C=N/Nc2ccccc2C(=O)O)c1O	26	-7	-1	-26	4	35*
O=C(CN1CCN(c2ncc(C(F)(F)F)cc2Cl)CC1)NCCNc1ncc(C(F)(F)F)cc1Cl	-11	2	-1	100*	-8	2
CCCC(=O)c1ccc(N2CCCCC2)c(F)c1	78	1	0	-10	nt	?
Cc1cc(C)nc(/N=C(\N)Nc2ccc(OCc3ccccc3)cc2)n1	-56	48*	-6	-1	nt	-3
COC(CNC(=O)C1CCN(C(=O)c2cc3oc(C)cc3n2Cc2c(F)cccc2Cl)CC1)OC	0	0	55*	-8	nt	-2
COc1ccc(Cc2nc3ccc(C(=O)N4CCCC4)cc3o2)cc1OC	-8	-3	-6	-9	6	-1
Cn1c(SCC(=O)c2ccc(F)cc2)ncc(C(=O)Nc2ccccc2)c1=O	-26	36*	3	-1	-16	1
Nc1nc(N)c(N=Nc2ccc(C(=O)O)cc2)c(N)n1	-11	0	-2	-7	-7	1
O=C(c1cccs1)N1CCN(C(=O)c2cccs2)C1=S	-16	3	76*	21	14	-1
COc1ccccc1C1CCN(C(=O)c2cnn(-c3ccccc3)c2C)CC1	-2	-2	-3	-5	4	41*
O=C(Nc1nc(-c2ccc(-c3ccccc3)cc2)cs1)C1CCCO1 (stereo not given)	21	-9	-3	-25	22	nt
O=C(N/N=C/c1ccc(Br)s1)c1cccs1	nt	5	0	-11	nt	27
COc1ccc(S(=O)(=O)N2CC[C@H]3[C@@H](CO)N(C)c4ccc(-c5ccccc5F)cc4[C@H]32)cc1	nt	nt	nt	nt	5	nt
Cc1cccc(NC(=O)CC2SC(=O)N(c3ccccc3)C2=O)c1 (stereo not given)	0	-2	-2	28	15	nt
SMILES	MITF TRPM1 HTS	N-glyco inh	Vif inh	PfHsp90 yeast 2	esBAF inh	Wnt act
Nc1ccccc1C(=O)NN=Cc1cccc([N+](=O)[O-])c1	nt	-5	nt	nt	?	39*
COc1ccc(CCC(=O)Nc2ccc(-c3noc(-c4ccc(OC)c(OC)c4)n3)cc2)cc1	15	-2	36	8	43*	nt
CCC1=NN(C(=O)c2ccccc2O)C(O)(c2ccccc2)C1 (stereo not given)	nt	-4	-8	17	87*	2
COc1ccc(NC(=O)/C=C/c2ccc(Br)o2)cn1	46	0	-1	-10	27	3
COc1ccc(C(=O)C=Cc2cccs2)c(O)c1	69	8	14	-3	45*	48*
CC(=O)COc1ccc2c3c(c(=O)oc2c1C)CCCCC3	72	3	8	35	45*	nt
